Compound activity as filed in PubChem BioAssay.
TbREL1 inh = TbREL1 inhibition, primary screen | inhibition, % at 9.66 µM | TbREL1 RNA ligation, FRET fluorescence | 89,000 tested, 0.49% active | P86926;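 active = inhibition above the mean inhibition across all screened compounds plus 3 SD, cut at about 11% in these data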;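 note: 0% = plate median of test wells and 100% = NSC42067 control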
Target sequence (P86926 whole entry, looked up): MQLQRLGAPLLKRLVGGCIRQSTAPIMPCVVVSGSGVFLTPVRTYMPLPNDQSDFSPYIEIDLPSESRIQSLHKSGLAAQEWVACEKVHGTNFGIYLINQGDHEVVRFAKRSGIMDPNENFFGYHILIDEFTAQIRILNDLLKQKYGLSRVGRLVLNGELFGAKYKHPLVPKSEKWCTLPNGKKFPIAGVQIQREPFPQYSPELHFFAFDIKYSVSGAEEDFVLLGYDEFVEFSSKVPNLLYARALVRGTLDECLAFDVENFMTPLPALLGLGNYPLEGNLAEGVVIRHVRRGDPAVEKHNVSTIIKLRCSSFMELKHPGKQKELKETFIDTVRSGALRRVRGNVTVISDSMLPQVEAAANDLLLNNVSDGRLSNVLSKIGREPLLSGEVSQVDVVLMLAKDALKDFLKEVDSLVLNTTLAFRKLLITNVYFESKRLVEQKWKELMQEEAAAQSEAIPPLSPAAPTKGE
TbREL1 conf = TbREL1 inhibition, confirmation | 390 tested, 37% active | inhibition, % at 9.66 µM | shares compounds with TbREL1 inh | TbREL1 RNA ligation, FRET fluorescence | AID 1117282;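 active = mean inhibition across replicates above a set limit taken from the earlier primary screen, cut at about 11% in these data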;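 note: 0% = REL1 with substrate and DMSO and 100% = REL1 plus control inhibitor NSC42067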
Starred values were filed as active, the others as inactive. Only a selection was taken, and hits are over-represented in it overall.

O=C(OCC#CCSc1nnc(-c2cccc3ccccc23)o1)c1ccc(OC(F)(F)F)cc1 was read as TbREL1 inh 4.2.
Cc1onc(-c2ccccc2)c1C(=O)NC(C)C was read as TbREL1 inh -0.9.
For COc1cc(C(=O)N2CCN(c3ccccc3O)CC2)ccc1OCC(=O)N1CCOCC1 the results were TbREL1 inh 2.3.
CCCCCOc1ccc(C(=O)Nc2ccc(S(=O)(=O)Nc3cc(C)on3)cc2)cc1 was read as TbREL1 inh -1.9.
Fc1ccc(-c2csc(N3CCOCC3)n2)cc1 was read as TbREL1 inh -2.7.
For COC(=O)C1=C(C)N(Cc2ccccc2)C(=NCCCCO)N[C@H]1c1cccc(C(F)(F)F)c1 the results were TbREL1 inh 6.9.
`Oc1ccccc1/C=N/Nc1cc(N2CCCC2)nc(N2CCCC2)n1` gave TbREL1 inh 19.4* and TbREL1 conf 38.0*.
For C=CCOC(=O)C1=C(C)N=c2sc(=C3C(=O)N(CC(=O)O)c4ccccc43)c(=O)n2C1c1ccc(OC)cc1 (centres undefined) the results were TbREL1 inh 2.0.
`CCCCC[C@H](C)N1C[C@@H](COCc2ccccc2)Oc2cc(N3CC[C@@H](O)C3)ccc2S1(=O)=O` gave TbREL1 inh 2.2.
`O=C(NN1C(=O)CSC1=S)C(=O)NN1C(=O)CSC1=S` gave TbREL1 inh 38.0* and TbREL1 conf 19.1*.
CC(C)C[C@H](NC1(C(=O)NC2CCCCC2)CCCCC1)C(=O)NCC(c1ccccc1)c1ccccc1 was read as TbREL1 inh -0.8.
O=C(O)c1ccc(N2C(=O)CSC2=S)cc1 was read as TbREL1 inh 3.0.
For CCCn1c(CCC(=O)O)ccc1-c1ccccc1 the results were TbREL1 inh -7.5.
`COc1ccc(OC)c(NC(=O)O[C@@H]2CC[C@@]34CCCN3C(=O)CCC[C@H]4C2)c1` gave TbREL1 inh -0.9.
`Cc1n[nH]c(C)c1NC(=O)CN1CCN(S(=O)(=O)c2ccc(C(F)(F)F)cc2)CC1` gave TbREL1 inh 11.3* and TbREL1 conf 3.6.
COc1ccccc1-c1nnc(SCC#CCOC(=O)c2ccc(F)cc2)o1 was read as TbREL1 inh 7.2.
For NS(=O)(=O)c1ccc(NC(=O)c2ccc(S(=O)(=O)N3CCOCC3)o2)cc1 the results were TbREL1 inh -1.1.
Screening Cn1c(NC2=NC3(CCCC3)C3=C(CCCC3=O)N2)nc2ccccc21 returned TbREL1 inh -1.8.
COC(=O)C1=C(C)N(Cc2cccc(C(F)(F)F)c2)C(=NCc2ccc(OC)cc2)NC1c1ccccc1C(F)(F)F (centres undefined) was read as TbREL1 inh 12.0* and TbREL1 conf 23.4*.
Fc1ccccc1OCCCN1CCOCC1 was read as TbREL1 inh 10.6.
Cc1cccc(-n2c(CNC(=O)COc3ccccc3)nnc2SCC(=O)Nc2nccs2)c1 was read as TbREL1 inh 2.9.
For O=C(CSc1nc2ccccc2[nH]1)NN=Cc1c(F)cccc1Cl the results were TbREL1 inh 1.3.
For COc1ccc(/C=N/NC(=O)Cn2nc([N+](=O)[O-])cc2C)c(OC)c1OC the results were TbREL1 inh -4.5.
For O=S(=O)(c1ccc(Cl)cc1)N1CCN(c2nc(C(F)(F)F)nc3ccccc23)CC1 the results were TbREL1 inh -0.5.
c1ccc(C[C@H]2CNCCN2CCCCC2CCCCC2)cc1 was read as TbREL1 inh 6.0.
COC(=O)[C@]12C[C@H](CC(=O)NCCCCc3ccccc3)C(=O)N(Cc3ccco3)C1=C[C@H](C1CCCC1)O[C@@H]2C was read as TbREL1 inh -3.1.
For O=C(c1ccccc1-c1nc(-c2ccccc2)no1)N1CCOCC1 the results were TbREL1 inh -0.8.
For O=C(Nc1nnc(-c2ccc(Cl)cc2)o1)NC1CCCCC1 the results were TbREL1 inh -1.4.
`Cc1cc(NC(=O)C23CC4CC(CC(C4)C2)C3)n[nH]1` gave TbREL1 inh 11.5* and TbREL1 conf 4.5.
For Cc1ccc(CNc2cnccn2)cc1 the results were TbREL1 inh -0.1.
For C=CCN=C1NC(c2ccc(F)cc2)C(C(=O)OC)=C(C)N1Cc1ccccc1C(F)(F)F (centres undefined) the results were TbREL1 inh 13.5* and TbREL1 conf 13.9*.
Screening Cc1ccnc(NC(=S)N2CC3CN(c4cccc(C(F)(F)F)c4)CC3C2)c1 (centres undefined) returned TbREL1 inh -3.0.
`O=C(O)c1cnn2c(C(F)(F)F)cc(-c3ccco3)nc12` gave TbREL1 inh 5.7.
Screening Nc1cccc(-c2nc3ccc(N)cc3s2)c1 returned TbREL1 inh -1.2.
Screening CC(C)c1ccc(NC(=O)NCc2ccc3c(c2)OCO3)cc1 returned TbREL1 inh 0.9.
`Nc1cccc(S(=O)(=O)c2cccc(N)c2)c1` gave TbREL1 inh 2.0.
COC(=O)[C@H]1C[C@]2(C/C=C(\C)CCC=C(C)C)c3ccccc3N[C@H]2N1 was read as TbREL1 inh -3.7.
CC(=O)NC(Cc1ccc2c(c1)OCO2)C(=O)N1CCCC1 (centres undefined) was read as TbREL1 inh 0.7.
For Cc1onc(-c2ccccc2)c1C(=O)Nc1ccc(S(=O)(=O)N2CCCCC2)cc1 the results were TbREL1 inh -0.4.
For COc1ccc(-c2nc3ccccc3c(=O)n2Cc2ccccc2)cc1COc1ccc(NC(C)=O)cc1 the results were TbREL1 inh 3.9.
For Cc1nc2ccc(S(=O)(=O)NCC(=O)NCc3cccs3)cc2s1 the results were TbREL1 inh -2.6.
Screening Nc1cccc2cc(S(=O)(=O)O)ccc12 returned TbREL1 inh 26.1* and TbREL1 conf 10.0.
Screening CC1=C[C@]2(CN(CC3CC3)C3=N[C@H](c4ccccc4)CC(=O)N32)n2c(=O)n(-c3ccccc3)c(=O)n2C1 returned TbREL1 inh -6.7.
For Cc1ccccc1N1CCN(C(=O)COc2cc(=O)n(C)c3ccccc23)CC1 the results were TbREL1 inh 6.0.
For c1ccc(OCCNc2nc(NCC3CC3)nc3cc(-c4ccccc4)sc23)cc1 the results were TbREL1 inh 8.8.
`Cc1occc1C(=O)N/N=C/c1ccc[nH]1` gave TbREL1 inh -0.4.
For COC(=O)C1=C(C)N(Cc2ccccc2)C(=O)N[C@H]1c1ccccc1 the results were TbREL1 inh -1.0.
`CC(=O)Nc1ccc(OCC(O)CNC2CCCC2)cc1` (centres undefined) gave TbREL1 inh -0.1.
Cc1ccc(N(C(=O)Cc2c[nH]c3ccccc23)C(C(=O)NC2CCCCC2)c2ccco2)cc1 (centres undefined) was read as TbREL1 inh 11.1* and TbREL1 conf -2.0.
CCC(NC(=O)c1cccc2c1C(=O)N(Cc1cccnc1)C2)c1ccccc1 (centres undefined) was read as TbREL1 inh 0.0.
Screening CCC[C@H]1[C@H](N)CC[C@@]23CCCN2C(=O)CCC[C@@H]13 returned TbREL1 inh 9.2.
CN(CCC#N)C(=O)COC(=O)c1ccc2[nH]c3c(c2c1)CCCC3 was read as TbREL1 inh 1.5.
For COc1ccc(-c2nnc3n2N=C(c2cccc([N+](=O)[O-])c2)CS3)cc1 the results were TbREL1 inh 0.7.
`Cc1ccc(N2C(=O)c3ccc(C(=O)O)cc3C2=O)cc1C` gave TbREL1 inh -0.4.
COc1cc2ccc(=O)oc2c(O[C@@H]2O[C@H](CO)[C@@H](O)[C@H](O)[C@H]2O)c1O was read as TbREL1 inh -5.4.
